LGR2 antag = inhibitors of bursicon-induced LGR2 CRE-luciferase signal, primary screen, cell-based, HEK293, CRE-luciferase reporter, bursicon stimulation | bursicon-stimulated, 4 h | inhibition, % at 9.99 µM | AID 720647, 2013 | Drosophila bursicon receptor LGR2 (rickets) | 380,000 tested, 0.35% active;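 active = drop in luminescence signal, shown as inhibition above about 50% in the replicate tests, limit read from the data, passing the limit was not always enough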;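 note: agonist challenge used bursicon conditioned medium at about half maximal strength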
TWEAK-Fn14 inh = inhibitors of TWEAK-Fn14 signaling, primary screen, luciferase reporter cells, uHTS. TWEAK-stimulated Fn14 reporter cells, luciferase luminescence, 8 h. inhibition, % at 10 µM. 360,000 tested, 2% active. AID 1159606, 2016; in the data active = inhibition above about 50%
TROY signal inh = inhibitors of TROY-driven NF-kB signaling, primary screen, Q293 LMP1-TROYcd cells, NF-kB luciferase, uHTS | Q293 LMP1-TROYcd NF-kB luciferase reporter, 4 h | inhibition, % at 10 µM | 360,000 tested, 0.98% active;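 active = compounds whose plate-normalised and pattern-corrected inhibition of the luciferase reporter signal at the single screening dose is 50% or more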
HSP90 refold inh = HSP90 inhibitors, primary screen, cell lysate, luminescence; Heat shock protein HSP 90 (rabbit reticulocyte lysate; luciferase refolding); Rabbit reticulocyte lysate, luciferase refolding luminescence, 3 h; inhibition, % at 5.6 µM; 290,000 tested, 0.91% active; AID 1789, 2009;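 active = inhibition above the screen-wide mean plus 3 SD, computed separately per campaign, cut at about 16% in these data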;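 note: 0% = DMSO wells and 100% = 60 µM geldanamycin wells; inhibitors lower the luminescence because luciferase stays unfolded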
Active calls of the source: *. This is a sample that favours compounds with a hit; in the whole collection about 2.2% have one here.

How did COc1ccc(NC(=O)/C(Cl)=C(/Cl)S(=O)Cc2ccccc2)cn1 (stereo not given) do in these assays?
TWEAK-Fn14 inh: 97.8*; TROY signal inh: 63.0*; HSP90 refold inh: 5.8

Results for C[C@H](O)C#Cc1cnc2c(c1)C(=O)N([C@H](C)CO)C[C@H](C)[C@H](CN(C)C(=O)c1ccccc1)O2 ?
LGR2 antag: -4.0

How did CN1[C@@H]2Cn3c(ccc(-c4ccc(F)cc4)c3=O)[C@H]1[C@@H](C(=O)NC1CCCCC1)[C@@H]2CO do in these assays?
LGR2 antag: 7.1

What do the screens show for `C[C@@H]1CN([C@@H](C)CO)C(=O)c2cc(C3=CCCC3)cnc2O[C@H]1CN(C)C(=O)Cc1ccncc1`?
LGR2 antag: 4.4

How did O=C(/C=C/c1ccccc1)Nc1ncn[nH]1 do in these assays?
LGR2 antag: -2.1; TWEAK-Fn14 inh: 69.7*; TROY signal inh: -9.4; HSP90 refold inh: 0.8

How did CCOC(=O)c1ccc(Nc2cc(C)nc(-c3ccccc3)n2)cc1 do in these assays?
LGR2 antag: 1.2; TWEAK-Fn14 inh: 12.2; TROY signal inh: 70.7*; HSP90 refold inh: -4.3

What do the screens show for `CNC(=O)c1nnsc1S(=O)c1ccc(Cl)cc1` (stereo not given)?
LGR2 antag: 102.4*; TWEAK-Fn14 inh: 63.5*; TROY signal inh: 60.1*; HSP90 refold inh: 1.5

What do the screens show for `CC(=O)Nc1ccc(S(=O)(=O)Nc2ccc3[nH]c(=O)[nH]c3c2)cc1`?
LGR2 antag: -8.9; TWEAK-Fn14 inh: 53.6*; TROY signal inh: 19.0; HSP90 refold inh: -1.0

Results for COc1ccc2cnn(Cc3ccccc3)c(=O)c2c1OC ?
TWEAK-Fn14 inh: 27.8; TROY signal inh: 50.9*; HSP90 refold inh: 0.1

How did CO[C@@H]1CN(C)C(=O)c2cc(NC(=O)Cc3ccccc3)ccc2OC[C@H](C)NC[C@@H]1C do in these assays?
LGR2 antag: -11.4

Results for COc1ccc(NC(=O)Nc2ccc3c(c2)C(=O)N([C@H](C)CO)C[C@H](C)[C@H](CN(C)C(=O)Nc2ccc4c(c2)OCO4)OCCCC[C@H](C)O3)cc1 ?
LGR2 antag: 29.4

What do the screens show for `CC(C)NC(=O)Nc1ccc2c(c1)C(=O)N([C@H](C)CO)C[C@@H](C)[C@@H](CN(C)C)O2`?
LGR2 antag: 15.7

Results for C[C@@H]1CN([C@@H](C)CO)S(=O)(=O)c2ccc(C#CC(C)(C)O)cc2O[C@@H]1CN(C)C(=O)C1CC1 ?
LGR2 antag: -0.6

How did CC(C)NC(=O)N1Cc2cc(C(=O)NC3CCC3)nc(-c3cccc(-c4cccnc4)c3)c2[C@@H]1CCO do in these assays?
LGR2 antag: 6.2

How did Cc1ccc2nc(CSc3nc(C)ccc3C#N)[nH]c2c1 do in these assays?
LGR2 antag: 76.2*; TWEAK-Fn14 inh: 69.3*; TROY signal inh: 44.5; HSP90 refold inh: 6.9

What do the screens show for `CCC(=O)Nc1ccc2c(c1)C(=O)N(C)[C@@H]1CC[C@H](CC(=O)O)O[C@@H]1CO2`?
LGR2 antag: -22.1

How did CCc1c(C)nc2ccc(Br)cc2c1SCCC#N do in these assays?
LGR2 antag: 30.6; TWEAK-Fn14 inh: 79.5*; TROY signal inh: 48.5; HSP90 refold inh: 0.9

How did C[C@@H]1CN([C@H](C)CO)C(=O)Cc2cc(NC(=O)Nc3ccccc3)ccc2O[C@@H]1CN(C)Cc1ccc(C(=O)Nc2ccccc2N)cc1 do in these assays?
LGR2 antag: 4.8

What do the screens show for `CC(=O)Nc1cccc(NC(=O)CSc2nc(C3CC3)nc3ccccc23)c1`?
LGR2 antag: -12.2; TWEAK-Fn14 inh: 31.3; TROY signal inh: 8.9; HSP90 refold inh: -2.2

How did C[C@@H]1CN([C@@H](C)CO)C(=O)c2cc(N(C)C)ccc2O[C@H]1CN(C)C(=O)NC1CCCCC1 do in these assays?
LGR2 antag: 18.2

Results for O=C(/C=C/c1cccs1)NC(=S)Nc1ccc(S(=O)(=O)Nc2ccccc2C(F)(F)F)cc1 ?
LGR2 antag: 10.8; TWEAK-Fn14 inh: 9.2; TROY signal inh: 52.2*; HSP90 refold inh: -3.3

How did O=C(C[C@H]1C=C[C@@H](NC(=O)CN2CCOCC2)[C@H](CO)O1)NCCc1ccncc1 do in these assays?
LGR2 antag: 1.4

Results for O=C(Cn1ncc(Cl)c(Cl)c1=O)NC1CCCCC1 ?
LGR2 antag: 2.6; TWEAK-Fn14 inh: 84.0*; TROY signal inh: 31.9

What do the screens show for `CCOC(=O)C1=C(CNCc2ccccc2Cl)NC(=O)NC1c1ccc2c(c1)OCO2` (stereo not given)?
TWEAK-Fn14 inh: 79.8*; HSP90 refold inh: 2.7

How did c1ccc(CSc2nnc(-c3cccnc3)o2)cc1 do in these assays?
TWEAK-Fn14 inh: -10.3; HSP90 refold inh: -0.6

What do the screens show for `COc1cccc(NC(=O)N2CCc3nc(NCc4cccc(Oc5ccccc5)c4)ncc3C2)c1`?
TWEAK-Fn14 inh: 54.3*; TROY signal inh: 17.8

Results for COc1cccc2cc(C(=O)NCc3ccco3)c(=Nc3ccc(C(=O)O)cc3)oc12 ?
LGR2 antag: -3.5; TWEAK-Fn14 inh: 70.7*; TROY signal inh: 42.2; HSP90 refold inh: -3.7

How did CO[C@H](CN(C)C(=O)c1ccc2c(c1)OCO2)[C@H](C)CN([C@@H](C)CO)S(=O)(=O)c1ccc(F)cc1 do in these assays?
LGR2 antag: -14.2

How did C/C=C/c1ccc([C@@H]2[C@H](CO)N(C(=O)CN(C)C)C23CN(C(=O)C2CCCCC2)C3)cc1 do in these assays?
LGR2 antag: -10.7

Results for CN1c2ccc(-c3ccccc3F)cc2[C@@H]2[C@@H](CCN2C(=O)Nc2ccc(F)cc2)[C@@H]1CO ?
LGR2 antag: -7.1

Results for Cc1ccc(NC(=S)Nc2cccc3ccccc23)cc1 ?
LGR2 antag: 3.9; TWEAK-Fn14 inh: 40.4; TROY signal inh: 66.0*; HSP90 refold inh: -0.6

What do the screens show for `COc1ccc(NC(=O)N(C)C[C@@H]2Oc3ccc(NS(=O)(=O)c4ccc(C)cc4)cc3CC(=O)N([C@H](C)CO)C[C@H]2C)cc1`?
LGR2 antag: 6.2

What do the screens show for `COC(=O)c1cc(=O)nc(NN=C2c3ccccc3-c3ccccc32)s1`?
LGR2 antag: 3.0; TWEAK-Fn14 inh: 60.7*; TROY signal inh: 16.2

Results for Oc1cccc(-c2nc3c4c(ncn3n2)-c2ccccc2CC42CCCC2)c1 ?
LGR2 antag: inconclusive; TWEAK-Fn14 inh: 71.4*; TROY signal inh: 41.4; HSP90 refold inh: -1.0

How did O=C(Nc1ccc2c(c1)OCO2)c1cc(C2CCCCN2S(=O)(=O)Cc2ccccc2)on1 (stereo not given) do in these assays?
LGR2 antag: -76.2; TWEAK-Fn14 inh: 8.8; TROY signal inh: 63.6*

What do the screens show for `CO[C@H]1CN(C)C(=O)c2cc(NS(C)(=O)=O)ccc2OC[C@H](C)N(Cc2nccs2)C[C@H]1C`?
LGR2 antag: 13.6

What do the screens show for `CNC(=O)C[C@@H]1CC[C@@H]2[C@H](COc3ccc(NC(=O)c4cccc(OC)c4)cc3C(=O)N2C)O1`?
LGR2 antag: 28.8

Screens deposited in PubChem BioAssay by several laboratories.
